Inconclusive results are not listed. The source made the active and inactive calls. Calls come from the whole dose curve; as a rule, active = well fitted activation curve with a large enough effect in the signal ratio in the repeat runs (not every such curve was filed as active); inconclusive = weak or mixed curves; inactive = flat fitted curve, though single readings scatter; the % refers to the signal ratio.
Experiment: qHTS assay to identify small molecule agonists of the hypoxia (HIF-1) signaling pathway (AID 1224846)
Details: HRE-bla ME-180 cells, beta-lactamase ratio, 17 h; series mostly up to 76.8 µM; activation: at the top concentration
Text: U.S. Tox21 Program National Center for Advancing Translational Sciences [NCATS] NIH Chemical Genomics Center [NCGC] U.S. Environmental Protection Agency [EPA] National Institutes of Environmental Health Sciences [NIEHS] National Toxicology Program [NTP] U.S. Food and Drug Administration [FDA] Tox21 Assay Overview: Hypoxia-inducible factor-1 (HIF-1) is the major hypoxia-regulated transcription factor that controls cellular responses to low oxygen concentration. HIF-1 is composed of two subunits: hypoxia responsive HIF-1-alpha and constitutively expressed HIF-1-beta, which is also known as aryl hydrocarbon receptor nuclear translocator. During hypoxic conditions, HIF-1-alpha heterodimerizes with HIF-1-beta and translocates into the nucleus where the HIF-1 complex binds to the hypoxia-response element (HRE) and activates expression of target genes such as VEGF (vascular endothelial growth factor). The HIF-1 pathway is essential to normal growth and development, and is involved in the pathophysiology of cancer, inflammation, and ischemia. Using a beta-lactamase reporter-gene under control of the hypoxia response element, a cell-based assay [CellSensor(TM) HRE-bla ME-180 from Life Technologies, Carlsbad, CA] was used to measure hypoxia-induced signaling. Tox21 10K library compounds were measured for their ability to induce the reporter gene activity.
Tox21 Assay Protocol Summary: HRE-bla ME-180 cells were dispensed at 2,000 cells per well in 6 uL of assay medium containing 0.5% dialyzed FBS into black wall/clear-bottom 1536-well plates using a Multidrop Combi (Thermo Scientific, Waltham, MA) dispenser. After the assay plates were incubated at 37C and 5% CO2 for 5 hrs, 23 nL of compounds dissolved in DMSO, positive controls or DMSO only was transferred to each well of the assay plate using a Pintool station (Kalypsys, San Diego, CA). The assay plates were incubated at 37C and 5% CO2 for 17 hrs. One uL of LiveBLAzerTM B/G FRET substrate (CCF4-AM) (Life Technologies) was added to each well using a Flying Reagent Dispenser (Aurora Discovery, San Diego, CA).
% is set by controls: 0 for no effect and ±100 for the full control effect.

Compound | activation
O=C1CCN(c2ccccc2)N1 | -0.866% (inactive)
O=C1Nc2ccc([N+](=O)[O-])cc2C1=O | 0.0221% (inactive)
C[C@]12C(=O)OC(=O)[C@H]1[C@H]1C=C[C@@H]2C1 | -1.48% (inactive)
CCC(=O)c1ccc2c(c1)N(CCCN(C)C)c1ccccc1S2 | -1.47% [at 35.5 µM] (inactive)
COc1cc2c(cc1N)oc1ccccc12 | -0.904% (inactive)
Cc1cc(S(=O)(=O)O)c(N)cc1Cl | -0.0174% (inactive)
O=C(O[C@@H](C(=O)O)[C@@H](OC(=O)c1ccccc1)C(=O)O)c1ccccc1 | -1.14% (inactive)
CCOc1ccc(OCC)c(Cl)c1 | -0.812% (inactive)
CCOC(=O)CS | 0.0619% (inactive)
Oc1ccccc1C=NCc1ccccc1 | -0.539% [at 35.5 µM] (inactive)
OCCN1CCN(CCO)CC1 | 0.082% (inactive)
CCOc1ccc(NC(N)=O)cc1 | -0.493% (inactive)
CCc1cc(Cl)c(OC)c(C(=O)NC[C@@H]2CCCN2CC)c1O | 1.35% [at 35.5 µM] (inactive)
CCCCNc1ccc(C(=O)OCCN(CC)CC)cc1 | -0.446% [at 35.5 µM] (inactive)
C[C@@H](N)C(=O)O | -1.39% [at 35.5 µM] (inactive)
CCC/C=C/CO | -1.36% (inactive)
C1CCOC1 | 0.479% (inactive)
CC1=CC(=O)CC(C)(C)C1=O | -0.421% (inactive)
C=CCc1cc(OC)c(O)c(C(=O)NCCO)c1 | 0.74% [at 35.5 µM] (inactive)
OCCN(CCO)CCN(CCO)CCO | -1.12% (inactive)

Compound | activation
O=C1CCCCCCCCCCC(=O)OCCO1 | -0.697% (inactive)
CCN(CC)C(=O)N(CC)CC | -1.42% (inactive)
NS(=O)(=O)c1cc(-c2nn[nH]n2)c(NCc2cccs2)cc1Cl | 0.211% [at 35.5 µM] (inactive)
CC(C)C(=O)OC/C=C/c1ccccc1 | -1.41% (inactive)
Cc1cc2c(s1)Nc1ccccc1N=C2N1CCN(C)CC1 | 0.05% [at 35.5 µM] (inactive)
CC1(O)CSC(C)(O)CS1 (stereo not given) | -1.2% (inactive)
C=C(C)C(=O)OCCOP(=O)(O)O | -1.56% (inactive)
CC(C)S | -1.16% (inactive)
Cc1c(C(=O)NCCO)[n+](=O)c2ccccc2n1[O-] | -0.927% [at 35.5 µM] (inactive)
O=C(CCCl)NCc1ccccc1 | -0.291% [at 35.5 µM] (inactive)
OCc1c2ccccc2cc2ccccc12 | 0.737% (inactive)
Cc1nc(N)nc(N)c1-c1ccc(Cl)c(Cl)c1 | 2.54% [at 35.5 µM] (inactive)
Cc1ccccc1C(=O)Nc1ccc(C(=O)N2CCCC(O)c3cc(Cl)ccc32)c(C)c1 (stereo not given) | 0.849% [at 35.5 µM] (inactive)
COc1cc(Cl)ccc1Cl | -0.141% (inactive)
NC(=O)NS(=O)(=O)c1ccc(Cl)cc1 | -0.582% [at 35.5 µM] (inactive)
C1CSCCS1 | 0.17% (inactive)
CC(C)CC(=O)OCc1ccccc1 | 1.41% (inactive)
CC(C)(C)c1cccc(O)c1 | 1.99% (inactive)
O=Cc1ccc(O)c(O)c1O | 0.229% [at 35.5 µM] (inactive)
C[C@@H]1CN(c2c(F)c(F)c3c(=O)c(C(=O)O)cn(C4CC4)c3c2F)C[C@H](C)N1 | 0.101% [at 15.8 µM] (inactive)
